Most compounds without a hit are left out; they make up all but 3.2% or so of the library.
rRNA inh HTS: selective bacterial rRNA inhibition in E. coli; E. coli WT GFP vs humanized-ribosome RFP mutants, fluorescence, 24 h; active compounds read low; DMSO median 0, no signal -100; 1.6% of 350,000 active; GFP signal change (wild-type ribosome), % (test concentration not listed);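 active = significant combined selectivity score with lowered wild-type GFP, culture density cut under 30%, mutant RFP and density less affected; inactive = any of these conditions unmet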
DENV2 CPE: inhibitors of DENV2 cytopathic effect. DENV2-infected cells, cytopathic effect rescue, plate reader. CPE inhibition, % at 9.99 µM. 1.7% of 350,000 active. AID 651640; in the data active = CPE inhibition above about 20%, passing the limit was not always enough; inconclusive = no clear call, values can overlap the other calls; tested in BHK-21 cells
PGC1a acetyl inh: modulators of PGC1a acetylation; inhibition, % at 15.6 µM; U2OS PGC1a acetylation, AlphaScreen anti-acetyl-lysine; with virally co-expressed GCN5 acetyltransferase; 0.17% of 350,000 active;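 active = every replicate shows inhibition of at least 40%; inconclusive = mean inhibition at least 40% but some replicate below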
INS-1E GSIS act: primary screen for activators of insulin secretion dependent on glucose, INS-1E cells, GLuc reporter luminescence; INS-1E GLuc reporter insulin secretion, 2-3 h; activation, % at 16.6 µM; 0.61% of 370,000 active; AID 743287;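 active = lowest replicate activation of at least 40%, so every replicate reaches that level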
ERAP1 HTS inh: inhibitors of human ERAP1 aminopeptidase | 0.15% of 340,000 active | inhibition, % at 10.7 µM | Q9NZ08 | recombinant ERAP1, Leu-AMC fluorescence, 60 min;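 active = mean replicate inhibition of at least 30%, or all replicates individually reaching that 30% level; inactive = mean below 30% and not every replicate reaching it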
Target sequence (Q9NZ08 whole entry, looked up): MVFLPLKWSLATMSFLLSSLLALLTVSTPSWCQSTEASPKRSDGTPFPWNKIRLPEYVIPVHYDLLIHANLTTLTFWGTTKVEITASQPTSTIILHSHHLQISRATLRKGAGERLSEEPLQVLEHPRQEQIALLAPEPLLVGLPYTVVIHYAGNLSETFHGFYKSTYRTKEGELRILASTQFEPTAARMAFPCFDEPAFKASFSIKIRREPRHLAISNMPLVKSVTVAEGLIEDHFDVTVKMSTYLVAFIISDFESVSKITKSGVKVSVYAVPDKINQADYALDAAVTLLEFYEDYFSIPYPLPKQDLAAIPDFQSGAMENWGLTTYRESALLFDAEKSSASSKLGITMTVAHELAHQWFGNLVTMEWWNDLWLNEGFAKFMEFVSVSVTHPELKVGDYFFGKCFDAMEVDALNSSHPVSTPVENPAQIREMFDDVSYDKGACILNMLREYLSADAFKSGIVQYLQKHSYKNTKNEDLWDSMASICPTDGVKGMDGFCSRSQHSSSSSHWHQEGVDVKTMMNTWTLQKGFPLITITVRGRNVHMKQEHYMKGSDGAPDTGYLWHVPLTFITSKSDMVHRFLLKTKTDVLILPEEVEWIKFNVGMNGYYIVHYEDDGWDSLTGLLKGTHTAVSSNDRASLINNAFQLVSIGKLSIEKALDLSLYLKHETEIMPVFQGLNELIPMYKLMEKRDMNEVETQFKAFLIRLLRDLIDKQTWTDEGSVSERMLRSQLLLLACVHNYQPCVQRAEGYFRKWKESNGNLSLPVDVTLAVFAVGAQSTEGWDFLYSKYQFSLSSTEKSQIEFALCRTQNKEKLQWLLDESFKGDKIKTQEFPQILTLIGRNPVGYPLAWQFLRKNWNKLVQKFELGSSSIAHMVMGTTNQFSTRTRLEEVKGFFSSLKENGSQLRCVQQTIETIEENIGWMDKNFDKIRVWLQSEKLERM
CaV13 ICDI inh: Primary screen for inhibitors of IQ motif and Ca2+-dependent inactivation inhibitor domain binding in CACNA1D, Förster resonance energy transfer in living cells, …; inhibition, % at 12.3 µM; HEK cells, CFP/YFP FRET ICDI-IQ, plate reader, 10 min; percent FRET-ratio fall versus neutral wells; 0.098% of 340,000 active;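 active = mean replicate inhibition of at least 30% and at least 1% of replicates passing that level; inconclusive = only one of the two criteria is met; inactive = neither criterion is met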
AID977621: growth inhibition of wild-type GFP E. coli, dose response, H69 mutant RFP, cherry-pick | AID 977621 | shares compounds with rRNA inh HTS | 1,900 tested, under 10 active | activity change, negative = inhibition at 50 µM | E. coli wild-type GFP strain growth, fluorescence, 24 h;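 active = Wild-type ribosome reporter drop at least double the humanized mutant ribosome reporter drop, growth loss under a set limit; inconclusive = no clear call, values can overlap the other calls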;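 note: wild-type GFP and H69 mutant RFP strains grown together 50/50 in each well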
AID977628: E. coli growth inhibition, wild-type GFP versus h24 humanized RFP strain, dose response, h24 mutant RFP vs wild-type GFP, cherry-pick; shares compounds with rRNA inh HTS; E. coli WT GFP strain growth, fluorescence, 24 h; activity change, negative = inhibition at 50 µM; 1,900 tested, under 10 active;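 active = compound lowering the normal-ribosome reporter at least twice as much as the humanized-ribosome reporter, growth loss under a set limit; inconclusive = no clear call, values can overlap the other calls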;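 note: wild-type GFP and h24 humanized RFP strains co-cultured 1 to 1 per well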
Large screens that a line does not name were inactive (follow-up assays come after a bar, where shown).

CCC(=O)N1CCCCN2[C@H](C1)[C@H](c1ccc(/C=C/c3ccccc3)cc1)[C@@H]2CO	none (no result: CaV13 ICDI inh)
Cc1cccc(-c2ccc([C@H]3[C@@H](CO)N4CCCCN(S(=O)(=O)c5ccccc5C)C[C@H]34)cc2)c1	none (no result: CaV13 ICDI inh) | AID977621 inactive
O=C(O)c1cc([N+](=O)[O-])ccc1NCc1cccnc1	none
COc1ccc(NC(=O)c2ccc(COc3ccccc3)o2)c(OC)c1	none (no result: PGC1a acetyl inh)
CC(C)C[C@@H](CSc1ccccc1)N1CCN(CC(C)C)CCC1=O	rRNA inh HTS -23 | AID977621 inconclusive
O=C(C1CCCC1)N1CC2(C1)[C@@H](c1ccccc1)[C@@H](CO)N2C(=O)NC1CCCC1	none (no result: PGC1a acetyl inh, CaV13 ICDI inh)
Cc1ccc(C)c(N2CCN(C(=O)CCS(=O)(=O)c3ccc4c(c3)oc(=O)n4C)CC2)c1	rRNA inh HTS -19 | AID977621 inactive | AID977628 inactive
Cc1noc(C)c1S(=O)(=O)N(C)C[C@H]1Oc2ccc(NS(=O)(=O)c3cn(C)cn3)cc2C(=O)N([C@@H](C)CO)C[C@H]1C	none (no result: CaV13 ICDI inh)
c1ccc(-c2sc3ccccc3c2-c2ccc(OCCN3CCCCC3)cc2)cc1	rRNA inh HTS -17.0 | AID977621 inactive | AID977628 inactive
COc1ccc([Si](C)(C)[C@@H]2[C@@H](CCO)O[C@]3(C(=O)N(Cc4ccccc4)c4ccc(N5CCOC5=O)cc43)[C@H]2C)cc1	none (no result: rRNA inh HTS, INS-1E GSIS act, CaV13 ICDI inh)
COc1ccc(-c2cc(C(=O)Nc3ccc(C(N)=O)cc3)c3ccccc3n2)cc1OC	rRNA inh HTS -26 (no result: PGC1a acetyl inh) | AID977621 inactive | AID977628 inactive
Cc1ccc(-c2n[nH]c(S(C)(=O)=O)c2C#N)cc1	rRNA inh HTS -21 (no result: PGC1a acetyl inh) | AID977621 inactive | AID977628 inconclusive
O=[N+]([O-])c1ccc2ncnc(N3CCN(Cc4ccc5c(c4)OCO5)CC3)c2c1	none
C[C@@H]1CN([C@H](C)CO)C(=O)Cc2cc(NS(=O)(=O)c3ccccc3)ccc2O[C@H]1CN(C)C(=O)NC1CCCCC1	none (no result: CaV13 ICDI inh)
O=C1CSC(c2cccnc2)N1Cc1ccc(Cl)c(Cl)c1 (stereo unspecified)	rRNA inh HTS -35 (no result: PGC1a acetyl inh) | AID977628 inactive
COc1cc(C(=O)NCCc2c[nH]c3ccccc23)ccc1OCc1c(C)noc1C	rRNA inh HTS -38 | AID977621 inactive | AID977628 inconclusive
Cc1noc(C)c1S(=O)(=O)N(C)C[C@@H]1OCCCC[C@H](C)Oc2ccc(NC(=O)C3CCCCC3)cc2C(=O)N([C@@H](C)CO)C[C@H]1C	none (no result: CaV13 ICDI inh)
CCOc1ccccc1N1CCN(Cc2cn[nH]c2-c2ccc(F)cc2)CC1	rRNA inh HTS -19 | AID977621 inactive
O=C(NCC[C@@H]1CC[C@H](NC(=O)C2CCC2)[C@H](CO)O1)c1cc(Cl)cc(Cl)c1	none (no result: CaV13 ICDI inh)
NCC[C@H]1CC[C@H](NC(=O)C2CC2)[C@H](CO)O1	none (no result: PGC1a acetyl inh, CaV13 ICDI inh)
COc1cccc(NC(=O)C(C)SCc2ccccc2)c1 (stereo unspecified)	rRNA inh HTS -25.0 (no result: PGC1a acetyl inh) | AID977621 inactive | AID977628 inactive
COc1cccc(NC(=O)C(c2ccccc2)N2CCN(c3ccccn3)CC2)c1 (stereo unspecified)	rRNA inh HTS -19.1 (no result: DENV2 CPE, PGC1a acetyl inh) | AID977621 inactive | AID977628 inactive
CN(C)CCCN(C(=O)COc1ccc(Cl)cc1)c1nc2ccc(F)cc2s1	rRNA inh HTS -23.4 | AID977621 inactive | AID977628 inactive
O=c1c2ccccc2c(C=NCCCN2CCOCC2)c(O)n1Cc1ccccc1	none (no result: rRNA inh HTS, DENV2 CPE, INS-1E GSIS act, ERAP1 HTS inh, CaV13 ICDI inh)
O=C1c2ccccc2C(=O)N1c1ccccc1	none (no result: CaV13 ICDI inh)
COc1ccc(C#Cc2ccc([C@@H]3[C@H](CO)N4CCCCN(C(=O)Nc5cccc(F)c5)C[C@@H]34)cc2)cc1	rRNA inh HTS -49 (no result: CaV13 ICDI inh) | AID977628 inconclusive
Cc1noc(C)c1S(=O)(=O)N(C)C[C@@H]1Oc2ccc(NS(=O)(=O)c3ccc(F)cc3)cc2CC(=O)N([C@H](C)CO)C[C@@H]1C	none (no result: CaV13 ICDI inh)
CC(C)(C)c1ccc(N2C(=O)CSC2c2cccnc2)cc1 (stereo unspecified)	rRNA inh HTS -19 (no result: PGC1a acetyl inh) | AID977621 inactive
C[C@@H]1CN([C@H](C)CO)C(=O)c2cc(C3=CCCC3)cnc2O[C@@H]1CN(C)C(=O)c1ccccn1	none (no result: DENV2 CPE, ERAP1 HTS inh, CaV13 ICDI inh)
COc1ccccc1OCC(=O)Nc1ccc(S(=O)(=O)N2CCCCCC2)cc1	rRNA inh HTS -19 (no result: DENV2 CPE) | AID977621 inactive
OC(COc1ccc(Cl)cc1)CN1CCN(c2ccccn2)CC1 (stereo unspecified)	rRNA inh HTS -21.8 (no result: INS-1E GSIS act) | AID977628 inactive
CCCCCCC(=O)N1CCCC(c2nc(-c3cccc(OC)c3)no2)C1 (stereo unspecified)	rRNA inh HTS -31 | AID977621 inactive | AID977628 inconclusive
O=C(NCc1ccco1)c1ccc2ccccc2n1	rRNA inh HTS -14 | AID977621 inactive | AID977628 inconclusive
COc1cc2c(cc1OC)CN(C(=O)c1cc(S(=O)(=O)N3CCOCC3)ccc1Cl)CC2	none (no result: rRNA inh HTS, DENV2 CPE, PGC1a acetyl inh, INS-1E GSIS act, ERAP1 HTS inh)
COC(=O)c1ccc(CSc2nc(-c3ccccc3)cs2)o1	rRNA inh HTS -23 (no result: DENV2 CPE) | AID977621 inactive
O=C(Nc1ccc(F)cc1)N1C[C@@H]2[C@H](c3ccccc31)[C@H](CO)N2C(=O)Cc1ccccn1	none (no result: CaV13 ICDI inh)
CN(C)CCCn1c(=O)n(Cc2ccco2)c(=O)c2c3c(sc21)CCCCC3	rRNA inh HTS -26 | AID977621 inactive | AID977628 inconclusive
COc1cccc(S(=O)(=O)N2CCCCN3[C@H](C2)[C@@H](c2ccc(C#CC(C)C)cc2)[C@@H]3CO)c1	none (no result: CaV13 ICDI inh) | AID977621 inactive | AID977628 inactive
CNC(=O)C[C@H]1CC[C@@H]2[C@@H](COc3ccc(NC(=O)c4cnccn4)cc3C(=O)N2C)O1	none (no result: ERAP1 HTS inh, CaV13 ICDI inh)
O=C(c1cc(S(=O)(=O)N2CCOCC2)ccc1Cl)N1CCc2ccccc2C1	rRNA inh HTS -20.2 | AID977621 inactive | AID977628 inactive
CN1C(=O)c2cc(NC(=O)c3ccc(Cl)cc3)ccc2OC[C@@H]2O[C@H](CC(=O)NCc3cccc(F)c3)CC[C@@H]21	none (no result: CaV13 ICDI inh)
O=C(C[C@@H]1CC[C@H](NS(=O)(=O)c2ccccc2)[C@@H](CO)O1)N1CCN(c2ccccc2)CC1	none (no result: PGC1a acetyl inh, CaV13 ICDI inh)
COc1ccc(/C=C2\CCCCC2=O)cc1	none (no result: INS-1E GSIS act)

Screening results from PubChem.
